Measured values: PubChem BioAssay (NCATS)
Inconclusive results are not listed. Values without a mark were called inactive. The source made the active and inactive calls. The call rests on the fitted dose curve; in most records, active means well fitted cell-killing curve with a large enough effect; inconclusive means small, poorly fitted or top-dose-only effect; inactive means no such curve, though single readings can be large or run the other way. Non-standard residues stand in square brackets, D forms with d. Residues, ends and D or L forms follow the SMILES beside them. *: point of attachment. Nva = CCC[C@H](N)C(=O)O; Cbz = O=C(OCc1ccccc1)*

Test: qHTS of pediatric cancer cell lines to identify multiple opportunities for drug repurposing: Primary screen for MG 63 (6-TG R) cells (AID 1347105); further: nearly all actives have a fitted effect of over 50% in size
Conditions: MG 63 (6-TG R) viability, CellTiter-Glo, 48 h; series mostly up to 46 µM; activity change, negative = cytotoxic: at the top concentration
Description: Drug repurposing or repositioning has been offered as a strategy for drug development in oncology programs. This approach has special potential for childhood cancers and other rare or orphan diseases, where the expected return on new drug development has been a disincentive to pharmaceuticals. […] In this project we exploit the poly-pharmacology of drugs to discover new indications via phenotypic screening of a panel of 19 well-characterized cell lines derived from solid tumors seen in children and adolescents. The goal is to identify approved drugs with previously unrecognized anticancer properties that has the potential to reveal new mechanisms and biological processes involved in carcinogenesis or drug resistance. We employed a titration-based paradigm (quantitative high-throughput screening or qHTS), where all compounds were tested at multiple concentrations for their effect on cell viability. Concentration-response curves (CRCs) were derived directly from the primary screen, and both potency and efficacy values were used to identify compounds with robust bioactivity profiles. We screened the NIH Chemical Genomics Center (NCGC) Pharmaceutical Collection (NPC) and Mechanism Interrogation Plate (MIPE) small molecule collections of approved and investigational compounds against these cell lines; and measured metabolically active cells after 48 hours of compound treatment as a proxy for cell viability. […] Assay Submitter: Nathalia J. Martinez, National Center for Advancing Translational Sciences, National Institutes of Health, Rockville, MD, USA; email: natalia.martinez@nih.gov Shen, M et al. Quantitative high-throughput phenotypic screening of pediatric cancer cell lines identifies multiple opportunities for drug repurposing. Oncotarget 2017 Dec 19;9(4):4758-4772. PMID 29435139.
The cells were obtained from University of North Carolina (UNC), Pediatric Preclinical Testing Program (PPT), and Coriell Institute (CI). qHTS cell viability assay: Cells were assayed in growth media at a density of 500-1,000 cells/well. Five microliters of cells were dispensed into 1,536-well, white, solid-bottom, TC-treated plates (Greiner Bio One) using a multidrop dispenser and incubated at 37 degrees C, 5% CO2, under a humidified atmosphere for 5 hours. Twenty-three nanoliters of compounds and controls (neutral control DMSO or positive control bortezomib at final concentration of 2.3 µM) were subsequently transferred by Kalypsys pintool. For primary screens, the MIPE collection was tested at 11-point dilutions (final concentrations range from 0.78 nM to 46 µM) and the NPC collection at 8-point dilutions (final concentrations range from 0.59 nM to 46 µM). Compounds tested in follow-up screens were assayed at 11-point dilutions. Cells were incubated for 48 hours, followed by addition of 3 µL of CellTiter-Glo (Promega). After a 15 min incubation at room temperature, samples were analyzed for luminescence intensity using a ViewLux High-throughput CCD imager equipped with clear filters.
On the % scale 0 is the no-effect control and ±100 the full control effect; potency means the concentration at half of the fitted maximal effect.

SMILES	activity change, negative = cytotoxic	Potency
Cc1cncc2cccc(S(=O)(=O)N3CCCN(C(=O)CN)C[C@@H]3C)c12	-29.2%	–
C=C[C@@H]1CN2CCC1C[C@H]2[C@H](O)c1ccnc2ccc(OC)cc12 (stereo not given in full)	-16%	–
COc1cc2c(Nc3ccc(Cl)c(Cl)c3F)ncnc2cc1OCC1C[C@@H]2CN(C)C[C@H]2C1	–	14.8 µM (active)
COc1ccc(Nc2nccc(NCCO)n2)cc1	-29.8%	–
C[C@H](CCC(=O)O)[C@H]1CCC2C3C[C@H](O)[C@@H]4C[C@H](O)CC[C@]4(C)C3CC[C@@]21C (stereo not given in full)	-6.74%	–
Cc1ccc(O)c(C(CCN(C(C)C)C(C)C)c2ccccc2)c1 (stereo not given)	2.25%	–
C=CC(=O)Nc1cccc(Nc2nc(NC3CCC(N(C)C)CC3)nc3c2ncn3C(C)C)c1 (stereo not given)	–	0.469 µM (active)
COc1ccc(C(C)=O)c(O)c1	-4.34%	–
NC(=NCCCCCCN=C(N)N=C(N)Nc1ccc(Cl)cc1)N=C(N)Nc1ccc(Cl)cc1	–	14.8 µM (active)
Cn1cc(C=CC(=O)c2cccc(F)c2)cc1C=CC(=O)NO	-16%	–
COc1ccc2cc([S+]([O-])Cc3ncc(C)c(OC)c3C)nc2c1	11.8%	–
CC(=O)N[C@H]1[C@@H]([C@H](O)[C@H](O)CO)OC(C(=O)O)=C[C@@H]1N=C(N)N	-19.4%	–
NC(=O)Nc1sc(-c2ccc(F)cc2)cc1C(N)=O	–	0.59 µM (active)
C=C1CCC2[C@](C)(CO)C(O)CC[C@]2(C)C1CC=C1C(=O)OCC1O (stereo not given in full)	-10.6% [at 92.7 µM]	–
O=C(O)[C@H](CC(=O)N1C[C@@H]2CCCC[C@H]2C1)Cc1ccccc1	16.5%	–
O=C(C[C@@H]1CC=CCCC(=O)O[C@H](c2ccccc2)CNC1=O)NCc1ccc(Cl)cc1	-23.4%	–
c1coc(CNc2ncnc3nc[nH]c23)c1	-16.7%	–
CCC[C@@H](C=O)NC(=O)[C@H](CC(C)C)NC(=O)[C@H](CC(C)C)NC(=O)OCc1ccccc1 (Cbz-Leu-Leu-[Nva]-aldehyde)	–	0.935 µM (active)
CCCCCCCCCCCCc1ccc(S(=O)(=O)Nc2nncs2)cc1	-14.9%	–
CN1[C@H]2CC(OC(=O)[C@@H](CO)c3ccccc3)C[C@H]1[C@H]1O[C@H]12 (stereo not given in full)	-7.63% [at 16.1 µM]	–

SMILES	activity change, negative = cytotoxic	Potency
O=C(CN1C(=O)C2(CCCC2)NC[C@H]1c1cc(F)cc(F)c1)Nc1ccc2c(c1)C[C@@]1(C2)C(=O)Nc2ncccc21	-2.55%	–
c1ccc2c(Oc3nc(Nc4ccc(N5CCOCC5)cc4)c4ncn(C5CCCCC5)c4n3)cccc2c1	-22.5%	–
CC(C)NC[C@@H](C(=O)N1CCN(c2ncnc3c2[C@H](C)C[C@H]3O)CC1)c1ccc(Cl)cc1	–	3.72 µM (active)
CCNC(=O)Nc1ccc(-c2nc3c(c(N4CCOC[C@H]4C)n2)CCN(C2COC2)C3)cc1	–	0.743 µM (active)
C[C@H]1O[C@H](O[C@H]2[C@H](O)[C@@H](O)[C@@H](O[C@H]3[C@H](O)[C@@H](O)C(O)O[C@H]3CO)O[C@H]2CO)[C@H](O)[C@@H](O)[C@H]1N[C@H]1C=C(CO)[C@@H](O)[C@H](O)[C@@H]1O (stereo not given in full)	-0.388%	–
CC(C(C)N1CC(=O)NC(=O)C1)N1CC(=O)NC(=O)C1 (stereo not given)	-16.7%	–
COC[C@H](NC(=O)c1cnc(C)s1)C(=O)N[C@@H](COC)C(=O)N[C@@H](Cc1ccccc1)C(=O)[C@@]1(C)CO1	–	0.235 µM (active)
CNC(=O)c1ccc(Nc2cc(Nc3ccccc3S(=O)(=O)C(C)C)c3cc[nH]c3n2)nc1	–	5.9 µM (active)
CC(=O)[C@]1(O)Cc2c(O)c3c(c(O)c2[C@@H](O[C@H]2C[C@H](N)[C@@H](O)[C@H](C)O2)C1)C(=O)c1ccccc1C3=O	–	0.235 µM (active)
CON=C(C(=O)N[C@@H]1C(=O)N2C(C(=O)O)=C(Cn3ccc(=N)n3CCO)CS[C@H]12)c1csc(N)n1	-14.1%	–
CN(C)c1ccc(C(=O)NCCCCCCC(=O)NO)cc1	–	2.35 µM (active)
CN(N=O)C(=O)N[C@H]1C(O)OC(CO)[C@@H](O)[C@H]1O (stereo not given in full)	-11.4%	–
CCc1ccc(C(=O)Nc2cc(CN3CCN(C)CC3)cc(C(F)(F)F)c2)cc1C#Cc1cnc2ccnn2c1	–	18.7 µM (active)
C[C@]12C=CC(=O)N[C@@H]1CC[C@H]1[C@H]3CC[C@@H](C(=O)Nc4cc(C(F)(F)F)ccc4C(F)(F)F)[C@@]3(C)CC[C@@H]12	36.4%	–
COc1ccc(Nc2cc(-c3cnc(N)nc3)nc(N3CCOCC3)n2)cn1	–	3.72 µM (active)
Nc1nc(=O)n([C@H]2C[C@H](O)[C@@H](CO)O2)cc1F	-29%	–
C#C[C@]1(O)CC[C@@H]2[C@@H]3CCC4=CC(=O)CC[C@@H]4[C@H]3CC[C@@]21CC	-34.3%	–
CC(C)(C)[C@H](NC(=O)c1ccc(N)c(Cl)c1)C(=O)N1CCC[C@@H]1C(=O)N[C@H](C#N)CC(=O)O	-25.9% [at 4.84 µM]	–
CCOc1cc2c(c(F)c1OCC)C(=N)N(CC(=O)c1cc(N3CCOCC3)c(OC)c(C(C)(C)C)c1)C2	–	14.8 µM (active)
O=C(c1ccc(F)cc1)N1CCC[C@H](c2nc(-c3ccc(F)cc3)no2)C1	-15.5%	–
